An excerpt weighted towards active compounds, which were near 2.4% of everything screened.
D2 ag-1 = agonists of human D2 dopamine receptor | P14416 | HEK293 T-REx D2 cells, calcium flux agonist mode | activation, % at 2 µM | 0.53% of 340,000 active;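 active = activation over 3 SD above normal in the single-dose calcium agonist read, cut at about 30% in these data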; also: 0% is about no effect
Target sequence (P14416 whole entry, looked up): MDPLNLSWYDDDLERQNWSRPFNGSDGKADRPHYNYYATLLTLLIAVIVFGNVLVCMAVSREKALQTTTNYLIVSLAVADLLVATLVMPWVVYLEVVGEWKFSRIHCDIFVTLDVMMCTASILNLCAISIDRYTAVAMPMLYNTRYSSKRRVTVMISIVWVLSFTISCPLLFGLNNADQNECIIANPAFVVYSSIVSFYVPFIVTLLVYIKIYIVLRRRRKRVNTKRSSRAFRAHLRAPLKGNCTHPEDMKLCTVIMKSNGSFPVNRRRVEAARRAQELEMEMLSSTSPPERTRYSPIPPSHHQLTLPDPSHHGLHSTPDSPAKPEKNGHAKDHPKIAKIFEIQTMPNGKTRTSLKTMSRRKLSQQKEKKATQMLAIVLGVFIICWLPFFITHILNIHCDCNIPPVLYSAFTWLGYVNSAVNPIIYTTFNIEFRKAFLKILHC
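In this primary screen, compounds producing a positive calcium signal within 180 s of addition to tetracycline-induced, force-coupled HEK293 Trex D2 cells are flagged; cells are dye-loaded with a no-wash calcium kit beforehand.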
D2 PAM-1 = D2 dopamine receptor (human) potentiation; 0.34% of 340,000 active; HEK293 T-REx D2, calcium flux, EC20 dopamine potentiation; potentiation, % at 10 µM;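 active = potentiation over 3 SD above the plate norm, cut at about 30% in these data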; also: 0% is about no effect
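Cells plated with tetracycline inducer and held overnight at 30 C; calcium dye loaded 30–90 min at room temperature; baseline taken, compound added and read 180 s; EC20 dopamine then added and read 180 s.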
D2 antag = D2 dopamine receptor (human) antagonism. P14416. HEK293 TREx D2 cells, calcium flux, dopamine EC80. inhibition, % at 10 µM. 2% of 340,000 active; in the data active = inhibition above about 30%; inactive = below that, where a call was filed; also: 0% is about no effect
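Cells plated overnight at 30 C with tetracycline; no-wash calcium dye, 30–90 min RT; 10 s baseline; compound pinned; 180 s read; EC80 dopamine added; another 180 s read.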
D2 ag-2 = agonists of human D2 dopamine receptor (beta-arrestin) | 0.084% of 360,000 active | activation, % (no concentration beside the values) | DiscoveRx PathHunter D2 beta-arrestin, luminescence, 90 min; 100% = 57 uM dopamine signal; in the data active = activation above about 40%
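Agonist mode: compounds alone added to overnight-plated D2 PathHunter cells for 90 min at 37 C, with 57 uM final dopamine (EC100) defining full response. Beta-arrestin recruitment detected by chemiluminescent reagent, read after 1 h at ambient temperature.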
D2 PAM-2 = human D2 receptor positive allosteric modulation. potentiation, % (concentration not given with the values). P14416. 0.23% of 360,000 active. AID 624464. DiscoveRx D2 beta-arrestin cells, luminescence, 90 min; 100% = 57 uM dopamine signal; in the data active = potentiation above about 50%
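PathHunter D2 cells, attached overnight at 37 deg C, received compound in DMSO plus dopamine at EC20 (50 nM final) for 90 min at 37 deg C. Beta-arrestin recruitment was read as luminescence after 1 h with detection reagent at ambient temperature.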
An asterisk follows results filed as active; ? = inconclusive; . = not tested or not shown.

SMILES	D2 ag-1	D2 PAM-1	D2 antag	D2 ag-2	D2 PAM-2
Cc1ccc(NC(=O)c2ccc(OCc3c(C)noc3C)cc2)nc1	-1.3	-3.5	34.1*	-0.3	4.6
C/C=C\C(=O)Nc1cccc(C2=NOC3(C2)C[C@@H](C(N)=O)N(C(=O)C2(C)CC2)C3)c1 (stereo partly drawn)	-0.7	11.1	34.3*	-2.1	-6.7
COc1ccc2c(c1)CC(NC(=O)Nc1cc(Cl)ccc1OC)CO2 (stereo not drawn)	-1.0	.	.	.	.
O=C(Nc1ccc(Cl)cc1F)c1cnc2sc(N3CCOCC3)nn2c1=O	0.0	0.4	.	.	.
COc1ccc(CCNC(=S)NC2CCN(Cc3ccccc3)CC2)cc1	0.9	-29.5	71.2*	-2.5	-18.8
Nn1c(SCC(=O)Nc2ccc3c(c2)OCO3)nnc1C1CCCCC1	-0.6	7.1	31.0*	-4.4	-0.2
O=C(NCc1ccccc1Cl)c1ccc2c(c1)N(Cc1ccccc1)C(=O)CS2	0.6	-6.3	.	.	.
COc1ccc(Cc2noc(-c3ccccc3)n2)cc1OC	2.1	0.5	33.2*	0.3	-1.7
COc1ccc(C(CNC(=O)c2cc(F)c(F)c(F)c2F)N2CCOCC2)cc1 (stereo not drawn)	-1.1	-4.7	39.8*	-3.0	-10.8
CCOCC(=O)Nc1ccc(OCc2ccccc2)cc1	-0.5	1.4	0.9	-6.5	-0.9
COC(=O)c1sccc1S(=O)(=O)N1CCN(c2ccccc2)CC1	0.2	.	.	.	.
COc1cc(NC(=O)CCCn2c(=O)oc3ccccc32)cc(OC)c1	.	.	.	-0.8	-9.5
Nn1c(SCC(=O)Nc2ccccc2F)nnc1C1CCCCC1	-0.5	36.8*	-9.4	1.8	-9.8
Cn1c(=O)c2c(SCC(=O)N3CCCc4ccccc43)nc(C3CC3)nc2n(C)c1=O	0.8	24.6	35.2*	-5.5	-4.0
O/N=C1\CCCCc2ccccc21	-0.7	-1.8	33.0*	0.4	-5.5
COc1c2c(cc3oc(=O)ccc13)OC(C)(C)C=C2	-2.6	3.5	33.4*	3.9	-1.6
Cn1c(=O)c2c(c3ccccc31)OC(=O)CC2c1ccccc1 (stereo not drawn)	0.1	1.2	.	.	.
CC(C)NCCOCCOc1ccc(Cl)cc1Br	0.1	-28.8	66.9*	-3.1	-36.1
O=S1(=O)CCOC[C@H](CC2CCCCC2)N1Cc1cccc(Cl)c1	0.4	9.3	-15.3	-0.5	-4.9
CCOc1ccccc1CNC(=O)CCc1c(C)nn(-c2ccc(N3CCCC3)nn2)c1C	-0.4	11.6	.	.	.
Cc1oc(C(C)(C)C)cc1C(=O)NC1CCN(Cc2ccccc2)CC1	0.6	-22.9	85.3*	-4.6	-19.7
CC(C)CCN1C(Nc2ccccc2)=NC[C@@H]1CC(C)C	0.4	-24.0	-1.2	-3.8	-8.9
Cc1ccc(CN2CC34C=CC(O3)C(C(=O)NCc3ccc5c(c3)OCO5)C4C2=O)cc1 (stereo not drawn)	.	.	.	-1.9	-0.4
COc1ccc(C(=O)N(Cc2sccc2C)C2CCS(=O)(=O)C2)cc1 (stereo not drawn)	-0.8	0.0	37.8*	2.9	-14.3
Cc1ccc(C(=O)COC(=O)C2CC(=O)N(c3nc(-c4ccccc4)cs3)C2)cc1 (stereo not drawn)	0.9	10.0	34.1*	-2.6	-4.4
SMILES	D2 ag-1	D2 PAM-1	D2 antag	D2 ag-2	D2 PAM-2
O=C(Nc1ccc(F)cc1)NC1CCN(Cc2ccccc2)CC1	0.2	-22.2	52.9*	-5.2	-12.5
Cc1ccc(-n2ncc3c(N4CCCCCC4)ncnc32)cc1	0.1	-18.2	.	.	.
O=C(Nc1c(C(=O)N2CCOCC2)cnn1-c1ccccc1)c1ccc([N+](=O)[O-])cc1	0.1	2.2	-6.2	6.9	-8.9
COc1cccc(/C=N/Nc2ccc(C(=O)O)cc2)c1O	-0.4	0.1	0.9	-0.8	78.6*
Cc1cc(C)c(S(=O)(=O)NCC(c2ccc(N(C)C)cc2)N2CCOCC2)c(C)c1 (stereo not drawn)	-0.8	-0.3	.	.	.
COc1ccc(OC)c(N(C(=O)c2ccco2)C(C(=O)NC2CCCC2)c2cc(OC)c(OC)c(OC)c2)c1 (stereo not drawn)	1.0	-0.8	36.2*	0.6	3.4
CCOC(=O)c1cc2c(=O)n3ccccc3nc2n(CC2CCCO2)c1=NC(=O)c1ccc(OCC)cc1 (stereo not drawn)	.	20.4	.	.	.
COc1ccc(NC(=O)CCOc2ccccc2)c(OC)c1	-1.3	8.3	35.9*	-2.7	17.6
CN=c1scc(-c2cccs2)n1/N=C/c1ccccc1O	-1.4	26.6	0.0	-3.3	-33.7
COc1cc(OC)c(CNC2CCCCCC2)cc1Br	-0.9	-2.0	48.7*	-6.4	-13.1
Cc1cc(OCCN2CCN(S(=O)(=O)c3ccccc3F)CC2)ccc1C(C)C	1.2	65.9*	-6.5	-2.5	-21.3
COc1ccc(/C=N/NC(=O)c2ccc(O)cc2O)cc1CSc1ccccn1	39.2*	-14.8	19.1	0.3	-1.2
COc1ccc(NC(=O)CN2CCN(C(=O)c3ccco3)CC2)c(OC)c1	39.0*	-8.6	-8.9	10.0	3.8
Cc1ccc2c(CC(=O)Nc3ccc(S(=O)(=O)N4CCCCC4)cc3)coc2c1C	0.4	2.1	.	.	.
N#Cc1c(-c2ccc(F)cc2)noc1N	0.8	-0.2	-4.2	?	96.1*
CC1CCC(C(C)C)C(OC(=O)C[n+]2cc(-c3ccc(Cl)cc3)n3c2CCCCC3)C1 (stereo not drawn)	0.9	-5.2	33.1*	1.0	-6.5
COc1cc(NC(=S)NC(=O)CCc2ccccc2)cc(OC)c1	1.5	4.0	-4.3	3.5	61.7*
COc1ccc(NC(=O)CNC(=O)Cc2ccccc2)cc1	-1.8	32.0*	8.1	5.8	-0.4
Cc1cc2ncn(/N=C/c3cccnc3)c2cc1C	-0.1	0.3	-2.5	-2.0	-23.4
CCC(C)[C@H](NC(=O)N1CCn2c1nc1ccccc12)C(=O)NCc1ccccc1 (stereo partly drawn)	-0.3	32.1*	-0.9	-4.4	-5.0
COc1ccc(/C=N/NC(=O)CNC(=O)/C=C/c2ccccc2OC)cc1	-0.2	-29.8	-5.6	-3.8	-9.1
Cc1ccc(NC(=O)c2sc3nc(-c4ccc(F)cc4)cn3c2C)c(C)c1	0.6	-19.3	.	.	.
CN(CCOc1ccccc1)Cc1ccccc1	.	.	.	12.4	-10.2
Cc1ccc(NC(=O)C2CCN(S(=O)(=O)c3cccc4nonc34)CC2)c(Cl)c1	0.5	-4.0	.	.	.
C=C(C)c1cccc(C(C)(C)NC(=O)N2CCCC2)c1	-0.1	13.3	-8.7	-2.4	-9.3
CC(=O)c1cccc(NC(=O)NCCc2c[nH]c3ccccc23)c1	-0.7	-6.1	-5.6	-1.2	-9.8

Bioassay records: PubChem, National Center for Advancing Translational Sciences (NCATS)
